This note sets out measurements from PubChem BioAssay.

A short description of this test: probe aDKK1 binding to arrayed compounds – biochemical, biotinylated probe, 635/667 nm fluorescence, primary screen (AID 1099).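 Also: score merges 667nm spot fluorescence with signal to noise across triplicate slides; reference of the scale not given here.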 The conditions noted are these: small-molecule microarray, higher = more signal.
`O=C1C=C[C@@H](O)[C@@H]2[C@@H]3C(=O)N(C4CCCCC4)C(=O)[C@@H]3CC[C@@H]12`: the composite z-score is -0.0259. The value for `C[C@@H]1CC[C@H]2C(=O)OC(Cc3ccccc3)CN2[C@H]1c1ccc(Br)cc1` (stereo partly specified) was -0.193; that for `O=C1[C@H]2[C@H]3[C@H](O)[C@H](O)CC(=NO[C@@H]4O[C@H](CO)[C@@H](O)[C@H](O)[C@H]4O)[C@H]3CC[C@H]2C(=O)N1c1ccc(F)cc1F` was 0.0579; that for `COc1ccc(COC(=O)NN=C2C[C@@H](O)[C@@H](O)[C@@H]3[C@@H]4C(=O)N([C@@H](C)c5ccccc5)C(=O)[C@@H]4CC[C@H]23)cc1` was -0.121. The value for `CC(=O)OC[C@H]1O[C@H](CC=NO[C@H](C)c2cn([C@@H]3COC[C@H]3O)nn2)C=C[C@@H]1OC(C)=O` was -0.185; that for `COc1ccc(O[C@H]2C=C[C@@H](c3ccccc3)O[C@@H]2CO)cc1` was -0.227; that for `CCOC(=O)[C@H](Cc1ccccc1)NC(=O)CCC1CC(OC(=O)NCCc2ccc(F)cc2)CC2(CCCC(COC(=O)NCCOc3ccccc3)O2)O1` (stereo partly specified) was -0.119. The value for `O=C1C[C@@H](O)[C@@H](O)[C@@H]2[C@@H]3C(=O)N(C4CCCCC4)C(=O)[C@@H]3CC[C@@H]12` was -0.28; that for `CC(CCN1CCCCc2nc(C)c(C)cc21)=NO[C@@H](C)c1cc(-c2c(C)cc(C)cc2C)no1` was -0.422; that for `CCOC(=O)[C@H](CC(C)C)NC(=O)CCC1CC(OC(=O)NCc2ccc3c(c2)OCO3)CC2(CCCC(COC(=O)NCCOc3ccccc3)O2)O1` (stereo partly specified) was 0.0931. Consider `C=CC[C@@H]1C=C[C@H](ON=C(C)CCN2CCCc3nc(C)c(C)cc32)[C@@H](CO)O1`, for which the composite z-score is 0.381. The value for `O=C1CCCC=C1C(O)C1CCCCC1` (stereo unspecified) was -0.214; that for `CO[C@H]1COC(=O)CC=C[C@H](C)[C@H](OC)COC(=O)[C@@H](C)NC(=O)CC=C[C@@H]1C` was -0.407; that for `COC(=O)CC=C[C@@H](C)[C@@H](C=NOC[C@@H](C)[C@H](OCc1ccccc1)C(C)C)OC` was -0.325.

In turn, `CC(C)CON=C1C[C@@H](O)[C@@H](O)[C@@H]2[C@@H]3C(=O)N(C(C)(C)C)C(=O)[C@@H]3CC[C@@H]12` registered a composite z-score of -0.58.

`CC1(C)O[C@H]2OC([C@H](O)CON3C(=O)c4ccccc4C3=O)[C@H](O)[C@H]2O1` (stereo partly specified) registered a composite z-score of -0.467.

Compound `CCOC(=O)CCN1C(=O)[C@H]2[C@H]3[C@H](O)[C@H](O)CC(=NNC(=O)OCC)[C@H]3CC[C@H]2C1=O` registered a composite z-score of -0.55. Compound `CCN(CC)CC(O)CN1CCCCc2nc(C)c(C)cc21` (stereo unspecified) gave a composite z-score of -0.33.

In turn, `CC(C)=NO[C@@H](C)c1cn([C@H](CO)Cc2ccccc2)nn1` displayed a composite z-score of 0.0454.

The compound `O=C(NN=C1C[C@@H](O)[C@@H](O)[C@@H]2[C@@H]3C(=O)N(Cc4ccccc4)C(=O)[C@@H]3CC[C@H]12)OCc1ccccc1` returned a composite z-score of -0.427. The value for `CCOC(=O)CCN1C(=O)[C@H]2[C@H]3[C@H](O)[C@H](O)CC(=NOCC=C(C)CCC=C(C)C)[C@H]3CC[C@H]2C1=O` was 0.28. Regarding `CC(=O)OC[C@H]1O[C@@H](ON=C2[C@H]3CCn4c(=O)n(-c5ccccc5)c(=O)n4[C@H]3[C@H](O)[C@@H]3O[C@H]23)[C@H](OC(C)=O)[C@@H](OC(C)=O)[C@@H]1OC(C)=O`, the composite z-score is -0.425. On to `O=C1CCCC=C1C(O)COCc1ccccc1` (stereo unspecified), for which the composite z-score was -0.32. Take `C[C@H]1CC[C@@H](C(=O)O)N[C@@H]1c1cccc(N2CCCC2=O)c1`: the composite z-score is -0.154. Compound `COC(=O)[C@H](C)NC(=O)CCC1CC(OC(=O)NCc2ccc3c(c2)OCO3)CC2(CCCC(COC(=O)NCCCN3CCCC3=O)O2)O1` (stereo partly specified) displayed a composite z-score of -0.286. In turn, `CC(C)(C)N1C(=O)[C@H]2[C@@H]3C(=CC[C@H]2C1=O)C(=O)[C@H]1O[C@H]1[C@H]3O` displayed a composite z-score of -0.366.

Compound `CCOC(=O)NN=C1C[C@@H](O)[C@@H](O)[C@@H]2[C@@H]3C(=O)N(C[C@@H]4CCCO4)C(=O)[C@@H]3CC[C@H]12` returned a composite z-score of -0.0748. As for `CC(C)=CCCC(C)=CCON=C1C[C@@H](O)[C@@H](O)[C@@H]2[C@@H]3C(=O)N(Cc4ccc5c(c4)OCO5)C(=O)[C@@H]3CC[C@H]12`, the composite z-score is -0.101. In turn, `CC(=O)OC[C@H]1O[C@H](CC=NOC(C)CN2CCCCc3nc(C)c(C)cc32)C=C[C@@H]1OC(C)=O` (stereo partly specified) registered a composite z-score of -0.0799. `CCOC(=O)[C@H](Cc1ccccc1)NC(=O)CCC1CC(OC(=O)NCCc2ccc(F)cc2)CC2(CCCC(COC(=O)NCc3cccc(C(F)(F)F)c3)O2)O1` (stereo partly specified) yielded a composite z-score of -0.139. The value for `O=C1C=C[C@@H](O)[C@@H]2[C@@H]3C(=O)N(Cc4ccc5c(c4)OCO5)C(=O)[C@@H]3CC[C@@H]12` was -0.0574.
